About 400 (5.1%) of roughly 7,900 compounds showed an effect of 50% or more. The entries come from a sample that favours strong results as a whole.
molecular target: Parkinson's disease protein 7 (PARK7/DJ1) (human, UniProt Q99497); assay: primary screen, percent inhibition; read as competition with a fluorescent probe by fluorescence polarization; higher = more effect of the substance; settings: 100 µM
Procedure, shortened: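 Fluorescence-polarization probe displacement (JYQ-107, 20 nM final, 2 h) after 2 h preincubation of PARK7 (0.2 μM final) with each fragment at 100 μM final. Read-out ex/em 480/520 nm; remaining activity derived from FP signal loss relative to reference controls.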

Chain of Parkinson's disease protein 7 (PARK7/DJ1) (Q99497 whole entry, looked up, the tested form may be a part): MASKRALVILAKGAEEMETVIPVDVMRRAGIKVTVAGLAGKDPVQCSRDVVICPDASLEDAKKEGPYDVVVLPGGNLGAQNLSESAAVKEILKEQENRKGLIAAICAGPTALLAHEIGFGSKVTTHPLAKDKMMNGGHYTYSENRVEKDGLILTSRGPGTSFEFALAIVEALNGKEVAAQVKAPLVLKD

SMILES | Inhibition %
COC(=O)Nc1ccc(S(=O)(=O)F)cc1 | 34.7%
C=CC(=O)NC1CCN(C2CCOC2)CC1 (centres unmarked) | 22%
CC1(C)OB(c2cc3ccccc3cc2Br)OC1(C)C | 11.9%
C=CC(=O)NCC1c2ccccc2C(=O)N1C (centres unmarked) | 7.14%
O=C(CCl)Nc1ccc2c(c1)OC1(CCCC1)O2 | 78.4%
C=CC(=O)Nc1nc(COC)cs1 | 8.35%
N#Cc1ccccc1OS(=O)(=O)c1nccs1 | 25.6%
CN(C(=O)CCl)c1ccc([N+](=O)[O-])cc1 | 93.5%
C=CC(=O)N1CCOc2ccc(F)cc2C1 | 11.2%
Cc1cccc(-n2cc(C(=O)CCl)nn2)c1 | 95.4%
O=S(=O)(F)c1cccc(S(=O)(=O)Nc2cccnc2O)c1 | 99.4%
ClCC1COCCO1 (centres unmarked) | -2.68%
N#CC1(CC2CO2)CCC1 (centres unmarked) | 3.78%
O=C(Nc1cccc(S(=O)(=O)F)c1)C1CCCC1 | 99.8%
CS(=O)(=O)c1cccnc1C#N | 5.26%
C=CC(=O)NCC1CC2(CCOCC2)CO1 (centres unmarked) | 5.16%
CC1(NC(=O)CCl)CCS(=O)(=O)C1 (centres unmarked) | 2.17%
O=C(CCCl)Nc1cccc(F)c1 | 5.31%
O=C1CN=C(S)N1c1ccccc1Cl | 5.52%
Cn1cc(S(=O)(=O)F)c(N)n1 | 7.95%
C=CC(=O)N1C2CCC1CC(CC(F)F)C2 (centres unmarked) | 6.6%

SMILES | Inhibition %
C=CC(=O)N1CCC(C(=O)N(C)c2ccccc2)C1 (centres unmarked) | 9.62%
Cc1ccc2oc(C#N)nc2c1 | 9.34%
CN(C)c1ccc(Cl)cc1NC(=O)CCl | 1.39%
O=S(=O)(F)c1ccc(S(=O)(=O)Nc2ccsc2)cc1 | 27.7%
COc1ccc(C(C)(C)C)cc1S(=O)(=O)n1ccnc1C | 7.71%
O=C(CCl)NC(=O)OCc1ccccc1 | 33.1%
C=CCOc1ccc(Cl)c(C#N)n1 | 4.33%
C=CC(=O)Nc1ccc(Cl)cc1 | 5.59%
COc1cc(C)c(C)cc1S(=O)(=O)n1cccn1 | 6.67%
Cc1cc(C(=O)Cn2cnc(C#N)n2)c(C)[nH]1 | 7.96%
C=CC(=O)Nc1ccccc1 | 3.57%
O=C(CCl)N1CCc2sccc2C1 | 83.6%
C=CC(=O)Nc1cnc2c(C)cccn12 | 8.53%
Cn1cc(B2OC(C)(C)C(C)(C)O2)cn1 | 4.89%
CC1(C)OB(c2cccc(Cl)c2)OC1(C)C | -3.11%
CC1(C)OB(c2cccc(OCCCN3CCCC3)c2)OC1(C)C | 1.19%
CC1(S(=O)(=O)NC2CN(c3ccc(F)cc3)C2=O)CC1 (centres unmarked) | 10.3%
NC(=O)c1coc(C(=O)CCl)c1 | 96.3%
CN(C#N)Cc1ccccc1 | 62.8%
Sc1ccc(Cl)nn1 | 53.5%
O=C(CCl)Nc1ccccc1C(=O)Nc1ccccc1 | 10.5%

SMILES | Inhibition %
CC1(C)OB(c2ccc3c(c2)NC(=O)C3)OC1(C)C | 27.3%
O=C(CCl)NCc1ccc(OC(F)(F)F)cc1 | 5.21%
Cc1csc(NC(=O)CCl)n1 | -1.74%
O=C(CCl)Nc1cccc(S(=O)(=O)N2CCOCC2)c1 | 8.1%
O=C(O)C=CC(=O)Nc1ccc2[nH]ncc2c1 | 77.7%
C=CC(=O)N1CCN(Cc2ccon2)CC1 | 4.28%
Cc1nn(S(=O)(=O)c2ccccc2)c(C)c1C | 6.77%
C=CC(=O)N1CCCc2c1nc[nH]c2=O | 20.2%
O=C1OCCC1N1CCOC(c2nccs2)C1 (centres unmarked) | 13.9%
N#Cc1nc(N2CC(CF)C2)ccc1Cl | 3.54%
CN(CC(=O)Nc1c(Cl)cccc1Cl)C(=O)CCl | 7.36%
C=CC(=O)N(C)CC(=O)Nc1csc(C)n1 | 7.47%
O=C(Nc1ccc(CNC(=O)n2ccnc2)cc1)C1CC1 | 92.1%
N#CCCN(C(=O)CCl)c1cccc(Cl)c1 | 29.3%
O=C1OCCC1N1CC=C(c2c[nH]c3ccccc23)CC1 (centres unmarked) | 4.4%
O=C(C=Cc1cnc2ccccc2n1)N1CCCCC1 | 9.55%
CC(C)Cc1ccc(C(C)NC(=O)CCl)cc1 (centres unmarked) | 9.76%
COc1ccc(CS)c(OC)c1 | 5.78%
CC(C)N1CCOC(CCl)C1 (centres unmarked) | 5.12%
CC1(C)OB(CC2CC3(CCOCC3)C2)OC1(C)C | 3.09%
C=CC(=O)NC(NC(=O)C=C)c1ccccc1 | 11.8%

SMILES | Inhibition %
O=C(CCl)Nc1ccc(N2CCCC2)cc1 | 7.34%
CN(C)CCCn1c(S)nc2ccccc2c1=O | 5.79%
N#Cc1cccc(N2CC(O)CC2c2ccccc2)n1 (centres unmarked) | 96.9%
Cc1ccc(NC(=O)CN2CCSC2=O)cc1F | 3.32%
Cc1ccc(F)c(N(C#N)Cc2nnc(C)o2)c1 | 69%
O=C(O)CN1C(=O)CSC1=O | 17.6%
O=C(NCC(F)(F)F)n1ccnc1 | 6.27%
Cc1cc(C(=O)Nc2cccc(S(=O)(=O)F)c2)c(C(F)(F)F)o1 | 96.8%
O=S(=O)(F)c1coc2ccccc12 | 10.5%
N#Cc1ccnc(C(F)(F)F)c1 | 14.9%
COc1cc(C)c(C)cc1S(=O)(=O)n1cnc(C)c1 | 6.69%
CN(CC1COc2ccccc2O1)C(=O)CCl (centres unmarked) | 96.7%
O=S(=O)(F)c1cc(Br)ccc1Cl | 88.4%
C=CC(=O)N1CCN(CCc2ccc(F)cc2)CC1 | 8.07%
O=C(CCl)Nc1cccc(Br)c1 | 29.1%
C=CC(=O)N1Cc2cc(F)c(F)cc2C1 | 2.84%
CC(C)Cn1c(S)nc2ncccc2c1=O | 6.75%
C=CC(=O)N1CC(C(C)C)c2ccccc21 (centres unmarked) | 5.57%
O=C(CCl)Nc1ccc(F)c(F)c1F | 32.8%
O=C(CCCl)Nc1ccc2c(c1)OCCO2 | 7.65%

— publication PMC9574860, “Chemical Toolkit for PARK7: Potent, Selective, and High-Throughput” (Journal of Medicinal Chemistry, 2022)
